HP1b chromo inh – blocks HP1-beta chromodomain binding to methylated histone tails; P83916; AlphaScreen HP1-beta / biotin-H3K9me3 peptide binding; Potency, µM (titrated, usually from 114 µM), inactives show top-dose activity change, negative = inhibition, usual class: inhibitors; actives 0.56% (n = 390,000); AID 540317; note: nearly all actives have a fitted effect of over 70% in size
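Compound inhibition of the preformed complex between 50 nM HP1-beta and 50 nM biotinylated H3K9me3 peptide was read by AlphaScreen. Buffer was PBS pH 7.4 with 0.01% Tween-20. Incubations ran 30 min at room temperature, with 10 ug/mL donor/acceptor beads.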
ALOX12 inh – blocks human arachidonate 12S-lipoxygenase; Potency, µM (doses to about 108 µM), for inactives: at the top dose activity change, negative = inhibition, most hits filed as inhibitors; actives 1.1% (n = 580,000); purified 12hLO, xylenol orange hydroperoxide absorbance; AID 1671190; P18054; note: % is set by controls: 0 for no effect and ±100 for the full control effect
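Hydroperoxide product was detected by ferrous iron/xylenol orange as the 573 to 405 nm absorbance ratio. Arachidonic acid at 40 uM (final) was turned over for 30 min at room temperature by 150 nM human 12hLO, pH 7.0 Hepes buffer, after 15 min compound preincubation.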
G9a inh – blocks human histone lysine methyltransferase G9a. G9a H3K9 monomethylation, AlphaScreen, 2 h. Potency, µM (titrated, usually from 102 µM), inactives show at the top dose activity, negative = inhibition, hits mostly inhibitors. actives 8.8% (n = 350,000). AID 504332; note: % is set by controls: 0 for no effect and ±100 for the full control effect; nearly all actives have a fitted effect of over 75% in size
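AlphaScreen detection with an anti-monomethyl H3K9 antibody quantified product after a 2 h room-temperature reaction containing 500 nM biotinylated H3K9 peptide, 20 µM SAM and 20 nM enzyme, which had been preincubated 15 min with compound.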
Sfp PPTase inh – blocks B. subtilis Sfp PPTase activity | actives 3.5% (n = 310,000) | Biochemical Sfp PPTase activity, qHTS | Potency, µM, for the others: largest response in the series, negative = inhibition, actives largely listed as inhibitors | Q9F4F7;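 note: the enzyme is Sfp with the accession as filed and its product quenches rhodamine fluorescence; 0% = enzyme reaction without inhibitor and -100% = no enzyme wells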
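Reaction rates are the 30-min fluorescence difference (ex 525, em 598 nm) in wells containing 15 nM Sfp, 5 uM rhodamine-CoA and 12.5 uM BHQ-2-YbbR at pH 7.6 with 10 mM MgCl2.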
BAZ2B block – blocks human BAZ2B. AlphaScreen BAZ2B-H3K14Ac peptide displacement. Potency, µM (titrated, usually from 114 µM), for inactives: top-dose activity change, negative = inhibition, most hits filed as inhibitors. actives 4.4% (n = 360,000); note: % is set by controls: 0 for no effect and ±100 for the full control effect; nearly all actives have a fitted effect of over 60% in size
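In this displacement format the biotinylated H3(5-23) peptide acetylated at Lys14 serves as ligand at 50 nM, with BAZ2B at 50 nM in PBS pH 7.4 containing 0.01% Tween-20. Donor and acceptor beads are 10 ug/mL final.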
JMJD2A Tudor – blocks the human JMJD2A Tudor domain; AlphaScreen JMJD2A-Tudor / H3K4me3 peptide binding; Potency, µM (top dose mostly 114 µM), for inactives: at the top dose activity change, negative = inhibition, hits mostly inhibitors; actives 4.4% (n = 390,000); O75164; note: % is set by controls: 0 for no effect and ±100 for the full control effect; nearly all actives have a fitted effect of over 50% in size
* = called active by the depositor; i = inactive; ? = inconclusive; nt = no result given; ! = a repeat was not active; [ ] = remark or other dose. Sampled rows, rich in hits. Any-hit rate of the full collection: about 8.7%. Calls come from the whole dose curve; as a rule, active = well fitted curve in the direction sought with a large enough effect; inconclusive = small, poorly fitted or top-dose-only effect, or another doubt; inactive = no such curve, though single readings can be large; an effect the other way counts as inactive or inconclusive. Potency is the fitted concentration of half-maximal effect.

SMILES	HP1b chromo inh	ALOX12 inh	G9a inh	Sfp PPTase inh	BAZ2B block	JMJD2A Tudor
O=C(COc1ccccc1)N1C[C@@H](CO)[C@H](c2ccccn2)C1	nt	60%	nt	nt	nt	nt
COc1ccc(NC(=O)c2ccccc2)c([N+](=O)[O-])c1	-23%	-6%	79µM*	0%	?	-36%
O=[N+]([O-])c1cccc(N/N=C/c2cccc(O)c2O)c1	-16%	11µM*	22µM*	-22%	?	-30%
COC(=O)c1cc(NCc2ccccc2F)ccc1N1CCOCC1	9%	?	45µM*	-11%	-12%	-25%
CCOC(=O)c1ccc(N2NC(=O)/C(=C/c3ccc(OC(=O)c4ccco4)c(OC)c3)C2=O)cc1	nt	22µM*	32µM*	?	?	nt
COc1cccc(CN2C[C@@H](CO)[C@H](c3ccncc3)C2)c1OC	nt	64%	nt	nt	nt	nt
Cc1cc(C(=O)N2CCCC(c3nc(-c4cccnc4)no3)CCNC(=O)CC2)n(C)n1 (stereo not drawn)	nt	10%	nt	nt	nt	nt
CC1CCCN(S(=O)(=O)c2cc3ccccc3oc2=O)C1 (stereo not drawn)	nt	-1%	nt	nt	nt	nt
CC(Sc1nc2ccccc2s1)C(=O)Nc1ccc2c(c1)OCO2 (stereo not drawn)	35%	nt	1.8µM*	-4%	-10%	8%
CC(C)(C)c1ccc(O)c(N=Cc2cc3c(cc2[N+](=O)[O-])OCO3)c1	?	35µM*	6%[0.501 µM]	-24%	50µM*	?
Nc1nnc(-c2ccc(Cl)c([N+](=O)[O-])c2)s1	2%	-14%	45µM*	-19%	-20%	-21%
Cc1nc2ccccn2c1C(=O)NNC(=O)Nc1ccccc1	26%	0%	50µM*	3%	-18%	-2%
Cc1ccccc1-n1c2nc(=O)n(C)c(=O)c-2cc2ccccc21	35%	458%	-32%	15%	-2%	6%
Nc1cc2c(cc1C(=O)c1cccc(Br)c1)OCCO2	?	-8%	18µM*	-13%	35µM*	45µM*
O=C(NCc1ccccc1)c1cccnc1	8%	4%	?	15%	9%	-11%
O=C(c1nnc(COc2ccc3c(c2)OCO3)n1-c1ccccc1)N1CCC[C@@H]1c1nc2ccccc2[nH]1	nt	15%	nt	nt	nt	nt
Cn1c(=O)c2c(ncn2CCC(=O)NC2CCCCC2)n(C)c1=O	nt	26%	nt	nt	nt	nt
COc1ccccc1NS(=O)(=O)c1ccc(C)c(NC(=O)NCCCl)c1	5%	0%	nt	89µM*	-14%	-12%
Cc1cc(F)ccc1-c1[nH]nc2ncc(-c3cnn(C)c3)nc12	nt	3%[176 µM]	nt	nt	nt	nt
COc1cccc(C2=NN(C(=O)c3ccco3)C(c3ccco3)C2)c1 (stereo not drawn)	0%	-17%	45µM*	50µM*	?	-33%
O=C(Cc1c[nH]c2ccccc12)Nc1cccc(C(=O)NC2CC2)c1	nt	29%	nt	nt	nt	nt
O=C(COc1ccccc1)NS(=O)(=O)c1ccccc1	31%	-13%	3.5µM*	20%	-16%	-6%
O=C(Cn1cnc2c(nnn2Cc2ccc(F)cc2)c1=O)Nc1ccc2c(c1)OCO2	nt	-2%	nt	nt	nt	nt
Cc1cccc(NC(=O)CN2CCN(CCc3ccccc3)CC2)c1	nt	18%	nt	nt	nt	nt
CC(C)N1CSC(=S)N(Cc2ccccc2)C1	9%	-16%	32µM*	-6%	-10%	-14%
SMILES	HP1b chromo inh	ALOX12 inh	G9a inh	Sfp PPTase inh	BAZ2B block	JMJD2A Tudor
Cc1cc(=O)n2[nH]c(C(=O)O)nc2n1	-27%	?	?	?	?	8.9µM*
CCS(=O)(=O)N1CCCN(c2ccc(=O)n(-c3ccccc3)n2)CC1	nt	1%	nt	nt	nt	nt
CC[C@@H](C)[C@H](NC(=O)OC(C)(C)C)c1nnc(S(=O)(=O)Cc2cc(C)ccc2C)o1	87%	404%	79µM*	?	0%	10%
O=c1cc(-c2ccccc2)nc2nc(SCc3ccccc3)[nH]n12	3%	-13%	-12%[12.7 µM]	7%	79µM*	?
CC(C)c1ccc(O)c(=O)cc1	nt	22µM*	nt	nt	nt	nt
O=c1[nH]c(=O)c2nc3c4ccccc4c4ccccc4c3nc2[nH]1	-7%	-4%	40µM*	?	56µM*	-32%[11.4 µM]
CN(C)c1ccc(Sc2nnc(NC(=O)Nc3ccc(Cl)cc3Cl)s2)cc1	26%	-28%	28µM*	1%	-9%	-16%
O=S(=O)(Nc1cccc(-c2ccc(N3CCCCCC3)nn2)c1)c1cccc(F)c1	18%	53%	32µM*!	11%	-20%[57.1 µM]	-26%
O=C1NCCCCCCN(Cc2ccncc2)[C@@H]2CN(S(=O)(=O)c3ccccc3)CC[C@@H]12	nt	104%	nt	nt	nt	nt
CCOc1ccccc1C=C1SC(=S)N(CC)C1=O	-23%[57 µM]	-22%	nt	nt	nt	?
CC(C)(C)OC(=O)N[C@@H](Cc1ccccc1)c1nnc(S(=O)(=O)Cc2cccc(F)c2)o1	77%	nt	35µM*	7.9µM*	0%	-7%
Cc1cccc(Nc2nc(-c3ccc4c(c3)CCN4S(C)(=O)=O)cs2)c1	nt	35µM*	nt	nt	nt	nt
COc1cccc(OCC(=O)NCc2cccc(CN3CCCC3)c2)c1	nt	5%	nt	nt	nt	nt
COc1ccc(N2CCN(c3ccc(N4C(=O)CC(C)C4=O)cc3[N+](=O)[O-])CC2)cc1 (stereo not drawn)	-29%	1%	40µM*	17%	?	?
CCCn1c(SC(C)C(=O)O)nc2ccccc21 (stereo not drawn)	63%	nt	-39%[12.7 µM]	2%	?	?
COc1ccccc1CNC(=O)c1ccc2c(c1)nc(C)n2-c1ccc(Br)cc1	nt	13%	nt	nt	nt	nt
COCc1nc(C2CCCN(C(=O)COc3cccc(C)c3)C2)no1 (stereo not drawn)	nt	33%	nt	nt	nt	nt
COc1ccc(N2CCN(C(=O)CCn3cnc4onc(-c5ccc(F)cc5)c4c3=O)CC2)cc1	-10%	?	14µM*	nt	?	?
CCCCCNC(=O)Cc1csc2nc(C)c(-c3cc(C)n(-c4cccc(C)c4C)n3)c(=O)n12	nt	37%	nt	nt	nt	nt
Cc1ccc2nc(C)cc(C(=O)NC3CCC(O)CC3)c2c1 (stereo not drawn)	nt	12%	nt	nt	nt	nt
CC1CC(NC(=O)Cc2ccc(Br)cc2)CC(C)(C)C1 (stereo not drawn)	8%	0%	-7%[59 µM]	13%	12%	40µM*
Nc1cc(C(=O)O)ccc1Sc1ccccc1C(=O)O	-8%	?	4.5µM*	16µM*	-33%	-32%

Source: PubChem BioAssay (National Center for Advancing Translational Sciences (NCATS))
